Drawing on PubChem BioAssay AID651612 (The Scripps Research Institute Molecular Screening Center, 2012), this text covers inhibition for 5 compounds.

About 1,500 (68%) of roughly 2,200 compounds were called active. Cut-off read from the data, not from the text of the source: active = inhibition above about 23%; inactive = the rest. So high a share suggests a set chosen from earlier hits. Only a sample is shown.

Sequence of Perilipin-5 (Homo sapiens) + 1-acylglycerol-3-phosphate O-acyltransferase ABHD5 (Homo sapiens) (Q00G26 whole entry, looked up): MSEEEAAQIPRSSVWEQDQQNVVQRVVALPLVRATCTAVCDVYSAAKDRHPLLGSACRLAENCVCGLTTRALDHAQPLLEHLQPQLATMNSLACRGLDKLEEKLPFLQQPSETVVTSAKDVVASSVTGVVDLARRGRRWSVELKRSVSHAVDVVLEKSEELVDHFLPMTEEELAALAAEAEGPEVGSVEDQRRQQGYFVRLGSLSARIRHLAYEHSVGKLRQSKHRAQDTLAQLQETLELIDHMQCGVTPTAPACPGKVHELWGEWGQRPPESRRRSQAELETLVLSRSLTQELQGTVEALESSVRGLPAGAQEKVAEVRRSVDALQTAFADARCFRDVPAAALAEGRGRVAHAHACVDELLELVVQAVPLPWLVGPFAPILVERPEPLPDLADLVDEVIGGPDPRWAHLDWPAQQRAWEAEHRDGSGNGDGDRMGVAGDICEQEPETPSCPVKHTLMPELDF
Sequence of Perilipin-5 (Homo sapiens) + 1-acylglycerol-3-phosphate O-acyltransferase ABHD5 (Homo sapiens) (Q8WTS1 whole entry, looked up): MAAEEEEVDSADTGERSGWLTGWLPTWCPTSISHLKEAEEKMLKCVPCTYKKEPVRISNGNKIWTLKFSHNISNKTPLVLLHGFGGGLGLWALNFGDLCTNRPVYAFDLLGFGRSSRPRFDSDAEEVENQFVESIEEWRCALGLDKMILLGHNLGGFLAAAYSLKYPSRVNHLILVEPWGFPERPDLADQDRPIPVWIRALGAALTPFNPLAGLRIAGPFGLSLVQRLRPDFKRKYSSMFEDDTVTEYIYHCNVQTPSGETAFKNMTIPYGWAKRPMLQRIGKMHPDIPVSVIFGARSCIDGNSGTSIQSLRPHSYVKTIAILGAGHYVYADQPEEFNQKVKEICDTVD

The test concerns the target Perilipin-5 (Homo sapiens) + 1-acylglycerol-3-phosphate O-acyltransferase ABHD5 (Homo sapiens) (UniProt Q00G26+Q8WTS1). Description: blockers of ABHD5 binding to perilipin-5 – biochemical, luminescence, confirmation (AID 651612).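 Note: 0% = DMSO vehicle wells.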 The following applies: biochemical ABHD5-PLIN5 interaction, at 4 µM, active compounds read high.
Broadly, the inhibition is the relative decrease from the control value, in per cent. Regarding `Cc1cccc(N2C(=O)NC(=O)/C(=C\c3cnn(-c4ccccc4)c3)C2=O)c1`, the inhibition was 66.4% (active).
To `CCOC(=O)[C@]12Cc3ccccc3[C@H]1N(C1CCCCC1)C(=O)c1cc(OC)ccc12` belongs 23.3% (active); to `COc1ccc(CN2C(=O)NC(=O)/C(=C\c3ccc(OC)c(OC)c3OC)C2=O)cc1`, 36.5% (active).
As for `CCc1nnc(NS(=O)(=O)c2ccc(N=Cc3c(O)n(-c4ccccc4)c(=O)[nH]c3=O)cc2)s1`, the inhibition is 7.03% (inactive).
`CN(C)CC1Oc2ccccc2OC1(O)c1ccccc1` (stereo not given): the inhibition is 77.6% (active).
